Data from the supplement of paper PMC11001985.
Unmarked numbers belong to inactive results.

Compound: C#CCNC(=O)CCSSCCC(=O)NCCc1ccc(C=O)c(C=O)c1
Assay: lysine labeling ratio R10:1 (500 µM / 50 µM probe), SILAC-ABPP in living cells; higher = lower intrinsic lysine reactivity toward the probe, active = 2 or less
Details: HeLa; probe concentrations 500 vs 50 µM
Method in brief: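 In PBS at room temperature, living HeLa cells grown with SILAC light or heavy labels were treated with 50 µM or 500 µM of an alkyne-tagged, disulfide-linked lysine probe, with label swaps in both directions. Analysis was by LC-MS/MS on a TIMS-TOF Pro after click to biotin-azide, neutravidin capture and DTT release. For each lysine, R is the median across forward and reverse replicates of the filtered median high-probe/low-probe MS1 peptide ratio, capped at 20.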

Chain of UniProt P35579 (P35579 whole entry): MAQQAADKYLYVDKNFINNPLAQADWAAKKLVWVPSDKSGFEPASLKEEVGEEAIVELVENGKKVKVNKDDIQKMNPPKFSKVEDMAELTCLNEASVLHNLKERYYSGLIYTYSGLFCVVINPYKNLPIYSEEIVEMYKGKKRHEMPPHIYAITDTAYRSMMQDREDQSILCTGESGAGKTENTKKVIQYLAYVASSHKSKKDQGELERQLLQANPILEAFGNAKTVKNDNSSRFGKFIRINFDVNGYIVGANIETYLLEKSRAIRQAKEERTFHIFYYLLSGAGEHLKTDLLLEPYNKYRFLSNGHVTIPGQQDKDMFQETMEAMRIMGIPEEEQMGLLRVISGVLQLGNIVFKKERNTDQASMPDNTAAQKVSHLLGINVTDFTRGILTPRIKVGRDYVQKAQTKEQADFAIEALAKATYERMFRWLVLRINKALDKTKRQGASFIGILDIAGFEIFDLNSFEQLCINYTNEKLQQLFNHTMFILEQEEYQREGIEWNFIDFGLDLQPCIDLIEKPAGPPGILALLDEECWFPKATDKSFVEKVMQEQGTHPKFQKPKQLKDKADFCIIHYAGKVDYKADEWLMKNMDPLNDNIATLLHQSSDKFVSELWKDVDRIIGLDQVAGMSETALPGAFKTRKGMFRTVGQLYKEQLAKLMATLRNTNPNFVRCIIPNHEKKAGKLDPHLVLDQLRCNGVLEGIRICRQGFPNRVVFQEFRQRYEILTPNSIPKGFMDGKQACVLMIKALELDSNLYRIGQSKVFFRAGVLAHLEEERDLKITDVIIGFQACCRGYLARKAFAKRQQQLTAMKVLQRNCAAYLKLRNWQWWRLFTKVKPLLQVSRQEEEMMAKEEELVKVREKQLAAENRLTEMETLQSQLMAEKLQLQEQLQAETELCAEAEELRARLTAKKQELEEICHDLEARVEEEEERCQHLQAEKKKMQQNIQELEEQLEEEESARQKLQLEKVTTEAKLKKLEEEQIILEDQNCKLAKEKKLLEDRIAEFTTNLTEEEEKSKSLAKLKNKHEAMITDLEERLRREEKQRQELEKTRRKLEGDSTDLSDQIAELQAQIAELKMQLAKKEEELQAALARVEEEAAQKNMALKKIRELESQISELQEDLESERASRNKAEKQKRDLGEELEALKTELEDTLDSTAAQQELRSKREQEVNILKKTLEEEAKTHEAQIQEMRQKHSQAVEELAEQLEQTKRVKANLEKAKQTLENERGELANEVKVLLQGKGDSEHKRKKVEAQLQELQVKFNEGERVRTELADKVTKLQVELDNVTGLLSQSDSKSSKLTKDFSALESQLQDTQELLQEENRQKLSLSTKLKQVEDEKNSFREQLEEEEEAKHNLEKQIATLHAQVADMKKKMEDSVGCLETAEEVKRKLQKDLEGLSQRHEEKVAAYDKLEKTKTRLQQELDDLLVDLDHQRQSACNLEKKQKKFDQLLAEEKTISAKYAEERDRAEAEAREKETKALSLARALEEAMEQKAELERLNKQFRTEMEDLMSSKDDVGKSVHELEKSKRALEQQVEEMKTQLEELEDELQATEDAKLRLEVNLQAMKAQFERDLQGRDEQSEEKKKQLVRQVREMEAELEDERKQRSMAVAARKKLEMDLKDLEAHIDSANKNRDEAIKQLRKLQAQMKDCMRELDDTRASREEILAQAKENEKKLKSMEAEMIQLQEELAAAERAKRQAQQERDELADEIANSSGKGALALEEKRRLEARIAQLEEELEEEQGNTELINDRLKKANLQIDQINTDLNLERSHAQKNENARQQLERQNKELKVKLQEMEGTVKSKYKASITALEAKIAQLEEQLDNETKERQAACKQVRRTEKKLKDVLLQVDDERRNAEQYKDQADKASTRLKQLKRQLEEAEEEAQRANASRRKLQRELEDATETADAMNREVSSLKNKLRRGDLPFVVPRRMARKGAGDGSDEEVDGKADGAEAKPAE
Chain of UniProt P52272 (P52272 whole entry): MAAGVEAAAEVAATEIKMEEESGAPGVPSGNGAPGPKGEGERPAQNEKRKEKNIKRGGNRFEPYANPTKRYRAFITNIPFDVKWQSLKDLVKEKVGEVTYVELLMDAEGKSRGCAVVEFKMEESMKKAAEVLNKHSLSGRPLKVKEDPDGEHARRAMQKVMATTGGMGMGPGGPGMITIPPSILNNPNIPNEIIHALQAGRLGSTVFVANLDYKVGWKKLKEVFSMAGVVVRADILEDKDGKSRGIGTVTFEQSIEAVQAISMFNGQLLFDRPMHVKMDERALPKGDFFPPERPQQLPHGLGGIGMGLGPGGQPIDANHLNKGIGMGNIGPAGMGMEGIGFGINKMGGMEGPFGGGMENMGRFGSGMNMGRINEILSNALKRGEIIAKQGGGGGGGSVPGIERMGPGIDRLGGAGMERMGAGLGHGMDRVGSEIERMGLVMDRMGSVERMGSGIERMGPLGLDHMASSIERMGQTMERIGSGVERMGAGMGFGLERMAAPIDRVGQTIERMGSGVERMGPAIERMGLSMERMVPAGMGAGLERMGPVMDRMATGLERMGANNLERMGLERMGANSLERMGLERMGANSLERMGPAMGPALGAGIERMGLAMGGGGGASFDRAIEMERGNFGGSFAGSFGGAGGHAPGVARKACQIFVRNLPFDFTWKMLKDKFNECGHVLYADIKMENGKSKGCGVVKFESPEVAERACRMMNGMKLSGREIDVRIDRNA
Chain of UniProt P17844 (P17844 whole entry): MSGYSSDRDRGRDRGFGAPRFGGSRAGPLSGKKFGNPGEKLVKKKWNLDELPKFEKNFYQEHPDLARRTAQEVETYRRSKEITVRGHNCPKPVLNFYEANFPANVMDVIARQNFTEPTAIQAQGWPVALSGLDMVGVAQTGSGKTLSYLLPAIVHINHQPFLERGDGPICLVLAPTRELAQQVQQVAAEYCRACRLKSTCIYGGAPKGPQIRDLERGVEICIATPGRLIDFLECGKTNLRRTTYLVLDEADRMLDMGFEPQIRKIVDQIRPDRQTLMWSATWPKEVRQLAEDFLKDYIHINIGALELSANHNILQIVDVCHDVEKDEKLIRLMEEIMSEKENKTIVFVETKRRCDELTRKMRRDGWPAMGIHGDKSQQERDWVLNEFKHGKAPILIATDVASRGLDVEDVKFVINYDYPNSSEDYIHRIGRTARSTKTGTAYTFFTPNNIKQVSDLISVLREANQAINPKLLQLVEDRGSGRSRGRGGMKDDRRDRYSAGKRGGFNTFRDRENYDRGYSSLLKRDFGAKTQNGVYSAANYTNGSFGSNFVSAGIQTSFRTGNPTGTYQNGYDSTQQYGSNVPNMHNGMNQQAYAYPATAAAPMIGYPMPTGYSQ
Chain of UniProt Q14247 (Q14247 whole entry): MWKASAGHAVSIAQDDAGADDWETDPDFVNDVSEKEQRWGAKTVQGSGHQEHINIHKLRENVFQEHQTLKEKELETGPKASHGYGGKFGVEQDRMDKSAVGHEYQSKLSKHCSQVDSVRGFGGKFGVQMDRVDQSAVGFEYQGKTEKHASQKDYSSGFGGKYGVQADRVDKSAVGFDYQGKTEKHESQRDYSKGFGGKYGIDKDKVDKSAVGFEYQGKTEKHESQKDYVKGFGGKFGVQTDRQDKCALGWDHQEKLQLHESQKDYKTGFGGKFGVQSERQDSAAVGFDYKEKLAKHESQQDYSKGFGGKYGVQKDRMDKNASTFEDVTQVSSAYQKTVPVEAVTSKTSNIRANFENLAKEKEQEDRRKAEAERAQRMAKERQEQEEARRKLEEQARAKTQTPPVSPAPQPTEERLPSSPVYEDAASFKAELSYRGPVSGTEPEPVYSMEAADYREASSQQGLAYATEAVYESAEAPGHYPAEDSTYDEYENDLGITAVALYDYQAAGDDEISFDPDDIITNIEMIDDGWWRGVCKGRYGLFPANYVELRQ
Chain of UniProt P06396 (P06396 whole entry): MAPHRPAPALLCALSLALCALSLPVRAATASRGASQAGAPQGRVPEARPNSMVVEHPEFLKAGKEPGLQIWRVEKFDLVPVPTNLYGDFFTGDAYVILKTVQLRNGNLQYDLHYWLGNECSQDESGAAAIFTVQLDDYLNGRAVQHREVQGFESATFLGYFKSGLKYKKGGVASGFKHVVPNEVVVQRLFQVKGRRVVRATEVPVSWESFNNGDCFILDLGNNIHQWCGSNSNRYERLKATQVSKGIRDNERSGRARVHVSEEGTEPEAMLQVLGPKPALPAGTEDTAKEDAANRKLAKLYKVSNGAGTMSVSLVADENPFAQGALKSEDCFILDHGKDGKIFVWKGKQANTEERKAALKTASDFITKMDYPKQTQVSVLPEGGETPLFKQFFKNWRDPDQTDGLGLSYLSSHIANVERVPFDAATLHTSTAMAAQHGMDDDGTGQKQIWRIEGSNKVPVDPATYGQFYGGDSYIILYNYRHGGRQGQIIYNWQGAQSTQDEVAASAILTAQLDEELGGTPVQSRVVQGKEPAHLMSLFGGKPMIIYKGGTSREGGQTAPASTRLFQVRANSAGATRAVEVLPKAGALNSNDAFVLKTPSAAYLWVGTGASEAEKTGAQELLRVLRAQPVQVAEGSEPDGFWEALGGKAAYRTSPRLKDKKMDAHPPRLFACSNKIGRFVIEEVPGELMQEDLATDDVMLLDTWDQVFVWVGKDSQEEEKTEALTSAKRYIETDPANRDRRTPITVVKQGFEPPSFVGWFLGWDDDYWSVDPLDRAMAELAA
Chain of UniProt P60660 (P60660 whole entry): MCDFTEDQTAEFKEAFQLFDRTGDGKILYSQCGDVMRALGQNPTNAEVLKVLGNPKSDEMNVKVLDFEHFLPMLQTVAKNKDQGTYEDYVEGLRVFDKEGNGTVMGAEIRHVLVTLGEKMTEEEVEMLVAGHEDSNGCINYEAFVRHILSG
Chain of UniProt P80723 (P80723 whole entry): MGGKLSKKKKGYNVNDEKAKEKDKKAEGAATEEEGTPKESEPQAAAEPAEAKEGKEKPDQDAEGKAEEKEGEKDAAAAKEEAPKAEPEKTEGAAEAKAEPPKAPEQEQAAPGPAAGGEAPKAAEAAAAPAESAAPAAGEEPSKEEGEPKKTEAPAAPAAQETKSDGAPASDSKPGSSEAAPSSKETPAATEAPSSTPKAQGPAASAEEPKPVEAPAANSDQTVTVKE

Row | Target | lysine labeling ratio R10:1
1 | SLC3A2 (lysine site: K298) (UniProt P08195) | 6.33
2 | SEMA3C (lysine site: K40) (UniProt Q99985) | 3.38
3 | STMN1 (lysine site: K119) (UniProt P16949) | 1.62 (active)
4 | HMOX1 (lysine site: K243) (UniProt P09601) | 1.07 (active)
5 | PTGFRN (lysine site: K632) (UniProt Q9P2B2) | 11.6
6 | FAT1 (lysine site: K3783) (UniProt Q14517) | 1.6 (active)
7 | UniProt P55285 (lysine site: K418) | 1.1 (active)
8 | MYH9 (lysine site: K1638) (UniProt P35579) | 3.09
9 | HNRNPM (lysine site: K242) (UniProt P52272) | 1.67 (active)
10 | LAMP1 (lysine site: K137) (UniProt P11279) | 2.74
11 | VIM (lysine site: K445) (UniProt P08670) | 10.9
12 | UniProt P21589 (lysine site: K471) | 1.6 (active)
13 | MYH9 (lysine site: K1181) (UniProt P35579) | 3.53
14 | UniProt P05186 (lysine site: K346) | 0.557 (active)
15 | COL5A1 (lysine site: K905) (UniProt P20908) | 3.42
16 | CELSR2 (lysine site: K2001) (UniProt Q9HCU4) | 1.5 (active)
17 | GSN (lysine site: K245) (UniProt P06396) | 4.08
18 | DDX5 (lysine site: K470) (UniProt P17844) | 4.7
19 | AHNAK (lysine site: K5443) (UniProt Q09666) | 0.97 (active)
20 | UniProt Q96JJ7 (lysine site: K164) | 1.61 (active)

Row | Target | lysine labeling ratio R10:1
21 | MCAM (lysine site: K153) (UniProt P43121) | 4.14
22 | CTTN (lysine site: K161) (UniProt Q14247) | 1.61 (active)
23 | PRDX5 (lysine site: K146) (UniProt P30044) | 1.62 (active)
24 | KPNB1 (lysine site: K211) (UniProt Q14974) | 2.19
25 | UniProt P60660 (lysine site: K26) | 1.69 (active)
26 | UniProt P23352 (lysine site: K411) | 2.12
27 | KRT18 (lysine site: K426) (UniProt P05783) | 9.55
28 | VAT1 (lysine site: K391) (UniProt Q99536) | 2.03
29 | ROBO1 (lysine site: K224) (UniProt Q9Y6N7) | 0.52 (active)
30 | BASP1 (lysine site: K149) (UniProt P80723) | 3.54
31 | HSPA5 (lysine site: K521) (UniProt P11021) | 1.53 (active)
32 | ITGA2 (lysine site: K821) (UniProt P17301) | 3.08
33 | UniProt Q7L592 (lysine site: K72) | 0.87 (active)
34 | GALNT2 (lysine site: K509) (UniProt Q10471) | 3.5
35 | A2M (lysine site: K115) (UniProt P01023) | 0.757 (active)
36 | UniProt Q8N441 (lysine site: K154) | 1.13 (active)
37 | UniProt P14618 (lysine site: K367) | 3.33
38 | APOC3 (lysine site: K44) (UniProt P02656) | 3.68
39 | SLC39A10 (lysine site: K66) (UniProt Q9ULF5) | 0.9 (active)
40 | PTPRF (lysine site: K1103) (UniProt P10586) | 7.4
